Data on 47 compounds can be found in PubChem BioAssay AID1347416 (National Center for Advancing Translational Sciences (NCATS), 2020).

Hit rate of the full screen: of about 4,100 compounds, about 1,600 (39%) were called active. Another 25% or so got no clear call; they are omitted. Calls come from the whole dose curve; as a rule, active = well fitted inhibition curve with a large enough effect; inconclusive = small, poorly fitted or top-dose-only effect; inactive = no such curve, though single readings can be large or run the other way. This is one part of the list.
Potency is the fitted concentration of half-maximal effect.

The test can be described thus: qHTS Validation assay for Inhibitors of Plasmodium falciparum Dd2 growth in vitro. Note: nearly all actives have a fitted effect of over 70% in size. As to conditions: P. falciparum Dd2 in RBCs, SYBR Green growth, 72 h; series mostly up to 28.7 µM. The text has this:
Malaria, a parasitic disease spread to humans through the bite of a Plasmodium infected Anopheles mosquito, continues to be a global health burden affecting millions of people, with an estimated 228 million cases and 405,000 deaths in 2018. Concerns about safety and limitations of current antimalarial treatments strongly emphasize the need to develop new therapeutic options. The scarce number of chemotypes and validated drug targets with efficacy against the liver stage, have hindered development of new antimalarials. To address this, a chemoprophylactic drug discovery effort was conducted through a combined phenotypic high-throughput asexual blood stage and liver stage screen, providing a robust foundation to identify liver-stage active lead chemotypes. Compounds were initially screened against Plasmodium falciparum Dd2 strain parasites using a in vitro SYBRGreen-1 based 72 hr proliferation assay to identify novel chemotypes to advance to liver stage assays. NIH/NCATS Early Translation Branch Assay Submitter (PI): Anton Simeonov Ph.D.
[…] Assay Protocol: PROTOCOL TABLE (as described by Inglese et al., 2007) SEQUENCE No. (e.g., 1, 2, 3, etc.); PARAMETER (e.g., Cells, Incubation, Reagent, etc.); VALUE; DESCRIPTION SEQUENCE, Parameter, Description 1; Reagent; 3 uL complete malaria growth medium, 1536 TC treated Black clear bottom plate 2; Controls; 23 nL positive control artesunate (300 nM final) to column 1; Neutral control DMSO to columns 2-4 3; Compound; 23 nL of compounds in dose response concentration (29 uM to 0.5 nM final) 4; Reagent; 5 uL malaria infected red blood cells (2.5% hematocrit final, 0.3% parasitemia 5; Time; 72 hours at 37C (5% O2, 5% CO2, 90% N2; 95% Rh) 6; Reagent; 2 uL lysis buffer/SYBRGreen-1, 25 sec shake immediately following dispense 7; Time; ~16 hours at 37C (5% O2, 5% CO2, 90% N2; 95% Rh) 8; Detector; EnVision (PerkinElmer) bottom read at 485/14nm excitation and 535/25 nm emission NOTES (numbers refer to sequence above): 1; Complete Malaria Growth Media: 1X RPMI-1640 w/L-glutamine, 5.5g/L Albumax II, 367 uM Hypoxanthine, 25 mM HEPES, 0.25% Sodium Bicarbonate, 35 uM Gentamicin sulfate 2; Controls were added using the Kalypsis Pintool (Wako USA) equipped with 1536 pinhead 3; Compounds were added in a 7-point, titration with a high final concentration of 29 uM by Pintool from seven inter-plate titrations of library plates and two DMSO control plates at the beginning and end (see Yasgar et al., 2008). 4; Red blood cells infected with Plasmodium falciparum Dd2 parasites were used. 6; Lysis buffer: 20 mM Tris-HCl, 10 mM EDTA, 0.16% Saponin, 1.6% Triton-X, 10X SYBR Green. REFERENCE: Inglese J, Shamu CE, Guy RK. 2007. Reporting data from high-throughput screening of small-molecule libraries. Nat Chem Biol. doi:10.1038/nchembio0807-438 Yasgar A, Shinn P, Jadhav A, Auld D, Michael S, Zheng W, Austin CP, Inglese J, Simeonov A. 2008. Compound Management for Quantitative High-Throughput Screening. J Lab Autom 13:79-89. doi:10.1016/j.jala.2007.12.004
(In qHTS, concentration-response curves come from the screen itself.)
In the case of `COc1ccc(C(=O)NCCn2ccn3nc(-c4cc(C)ccc4C)cc3c2=O)cc1OC`, the Potency entry was “inactive”. Next, `O=C(NCc1ccco1)c1ccc2c(c1)N(Cc1c(F)cccc1Cl)C(=O)c1ccccc1S2`: 13.3 µM (active); `Cc1ccc(NC(=O)CSc2n[nH]c(-c3ccccn3)n2)cc1`: “inactive”. In the case of `Cc1cccnc1Nc1nc(-c2ccccn2)cs1`, the Potency was 0.473 µM (active). Next, `CC1=C[C@@H](CNCc2cccnc2)[C@H](C(C)C)C[C@H]1Cc1nnc(-c2ccc([N+](=O)[O-])cc2)o1`: 5.31 µM (active); `CC1=C[C@@H](CNCc2cccnc2)[C@H](C(C)C)C[C@H]1Cc1nnc(-c2ccc(N(C)C)cc2)o1`: 5.31 µM (active). For `Cc1cn2nc(-c3nc(C4CCCN(C(=O)c5cccc(Cl)c5)C4)no3)cc2c(=O)[nH]1` (configuration not stated) the value was “inactive”. For `CCOC(=O)c1c(CNc2ccncc2)n(C)c2cc(Br)c(O)cc12`, the Potency was 2.66 µM (active).

As for `Cc1ccc(Cl)cc1N1CCN(Cc2cc3c(cc2O)CCC3)CC1`, the Potency is 0.188 µM (active). Next, `COC1CN(c2ccc(C)cc2)C12CCN(C(=O)CCc1nc3ccccc3s1)CC2` (configuration not stated): 10.6 µM (active); `CC(C)(C)NC(=O)c1ccc(-c2nnc3ccc(NC(=O)C4CC4)cn23)cc1`: 9.44 µM (active); `Cc1cccc(-c2ccc3c(c2)C(=O)N2C[C@H](O)C[C@H]2C(=O)N3)c1C`: “inactive”. For `Oc1cc(Nc2ccc(N3CCCCC3)cc2)cc2cccnc12` the value was 0.842 µM (active); for `Oc1c(CN2CCCCC2)cc(COCc2ccccc2)c2cccnc12`, 8.41 µM (active).

Consider `C[C@@H](c1ccccc1)N1C(=O)[C@@H]2CN(C(=O)c3cccnc3)CCN2C1=O`, for which the Potency entry is “inactive”.

As for `Cc1ccc(-c2nnc3ccc(-c4ccoc4)nn23)nc1`, the Potency entry is “inactive”.

Turning to `CCN(CC)CCC(c1ccc(N(C)C)cc1)c1c(O)cc(OC)cc1OC` (configuration not stated), the Potency is 3.35 µM (active).

As for `CCOc1ccc(CN2C(=O)c3ccccc3Sc3ccc(C(=O)N4CCN(C)CC4)cc32)cc1`, the Potency was 0.299 µM (active). For `CCc1cccc(NC(c2nnc(-c3ccccc3)o2)c2ccc(F)cc2Cl)c1` (configuration not stated) the value was 6.68 µM (active); for `O=C(NCCc1nc(-c2cccnc2)no1)c1coc2c1C(=O)CCC2`, “inactive”.

Turning to `O=C(C1=C[C@H](c2csc3ccccc23)C[C@H](OCCCCO)O1)N1CCN(Cc2ccc3c(c2)OCO3)CC1`, the Potency is 13.3 µM (active). Next, `COc1ccc(CNC(=O)CCCn2c(=O)c3cccn3c3ccc(F)cc32)cc1OC`: “inactive”; `O=C(c1ccco1)N1CC(Oc2cccc(-c3nc(-c4ccccc4)no3)c2)C1`: “inactive”; `CC12CC3CC(C)(C1)CC(Nc1nc(N4CCOCC4)nc4ccccc14)(C3)C2`: 9.44 µM (active). For `CCC(=O)N1CCc2cc(Br)cc(S(=O)(=O)N3CCCCC3CC)c21` (configuration not stated) the value was 1.06 µM (active). Next, `CCN(C(=O)Cn1c(=O)n(Cc2ccc3c(c2)OCO3)c(=O)c2ccc(C(=O)NC3CCCCC3)cc21)c1cccc(C)c1`: 6.68 µM (active).

For `Cc1nnc2n1CCC(N(C)S(=O)(=O)c1cn(C)cn1)CC2` (configuration not stated), the Potency result was “inactive”. Consider `CC(=O)Nc1ccc(CN2C(=O)OC3(CCN(C(=O)C4CCC4)CC3)C2(C)c2ccccc2)cc1` (configuration not stated), for which the Potency result was “inactive”. Next, `COc1ccccc1-n1c(SCC(=O)NC(C)(C)C)nc(O)cc1=O`: “inactive”; `Fc1ccc(Oc2nc(-c3ccccn3)nc3ccccc23)cc1`: 13.3 µM (active); `O=C1CC(c2ccccc2)N(C(=O)CNC(=O)c2[nH]nc3c2CCc2ccccc2-3)CCCCCCN1` (configuration not stated): 2.99 µM (active). `O=C(N[C@@H]1CN(c2ncccn2)C[C@H]1CO)c1cc2ccccc2[nH]1`: the Potency entry was “inactive”.

Regarding `COc1ccc2[nH]cc(CCNC(=O)C3(Cc4ccccc4)CCCCC(=O)N3)c2c1` (configuration not stated), the Potency was 5.96 µM (active). As for `Cn1nnnc1SCCCNCc1cccc(OCc2ccccc2)c1`, the Potency was 9.44 µM (active). Next, `COc1ccc(CNC(=O)Cn2c(SCC(=O)N(C)c3ccccc3)nc3ccccc32)cc1`: “inactive”. For `CCN1CCN(C(=O)c2ccc3c(c2)N(Cc2ccc(Cl)cc2)C(=O)c2ccccc2S3=O)CC1` (configuration not stated) the value was 0.668 µM (active). Next, `Cc1ccccc1Nc1nnc(SCc2cc(=O)n3ccsc3n2)s1`: “inactive”.

On to `COc1cc(C#Cc2c(-c3cncn3C)n(C)c3ccc(-c4ccc5[nH]ccc5c4)cc23)cc(OC)c1`, for which the Potency is 2.37 µM (active). Next, `C/C(=N\NC(=O)c1cccc(Br)c1)c1ccccn1`: 4.73 µM (active); `Cc1cccc(NC(=O)Cn2c(C)cc3nc4n(c(=O)c32)CCCCC4)c1C`: “inactive”; `CN1CCC(Nc2ncc3ncnc(Nc4ccc(F)c(Cl)c4)c3n2)CC1`: 10.6 µM (active). For `Cc1ccc(OCc2nc(C3CCN(C(=O)c4c5c(nc6ccccc46)CCCC5)CC3)no2)cc1` the value was 9.44 µM (active); for `COc1ccc(Cl)cc1NC(=O)c1cc(C)nc2c1c(C)nn2-c1ccccc1`, “inactive”; for `COc1cccc(Cn2c(Oc3ccccc3)nc3c2c(=O)n(C)c(=O)n3C)c1`, 4.73 µM (active). Next, `CCCOc1cccc(C2c3c(oc4cc(C)c(C)cc4c3=O)C(=O)N2CCCN2CCOCC2)c1` (configuration not stated): 13.3 µM (active); `Cc1nc(C)c(C(=O)N2CC(Oc3ccc(-c4noc(-c5ccccc5)n4)cc3)C2)s1`: “inactive”; `Cc1nn(-c2ccc(C(C)C)cc2)c(C)c1[C@@H]1C=C[C@@H](NCc2ccccc2)C1`: 21.7 µM (active).
